# Compound activity from PubChem BioAssay.
# TGFb SMAD3 inh: blocks TGF-b signaling. 1.2% of 410,000 active. Potency, µM (series often up to 46.1 µM), for the others: at the highest dose activity, negative = inhibition, usual class: inhibitors. HepG2 CAGA-GFP TGF-b/SMAD3 reporter, GFP fluorescence, 18 h; TGF-beta stimulated, 500 pg/mL final. AID 588855; note: % is set by controls: 0 for no effect and ±100 for the full control effect; nearly all actives have a fitted effect of over 65% in size
#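 Smad-responsive CAGA-GFP expression was quantified in HEPG2 cells exposed to compounds and 500 pg/mL final TGF-beta for 18 h at 37 degrees C; unstimulated wells defined full inhibition.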
# ATXN2 expr inh: inhibitors of ATXN2 expression | HEK-293 ATXN2-luciferase reporter, luminescence, 24 h | Potency, µM (highest dose often 57 µM), for inactives: at the top dose activity change, negative = inhibition, hits mostly inhibitors | 0.72% of 360,000 active; note: % is set by controls: 0 for no effect and ±100 for the full control effect; nearly all actives have a fitted effect of over 55% in size
#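 ATXN2-luciferase reporter cells (luciferase flanked by upstream and downstream ATXN2 gene portions) were treated 24 h at 37 °C with compounds at up to 57 uM. SteadyGlo luminescence gave expression; GF-AFC fluorescence gave viability.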
# S2 tox: cell viability loss in ATXN counter-screen; S2 cells (HEK-293 line with an ATXN2-luciferase reporter) viability, CellTiter-Fluor protease fluorescence, 24 h; Potency, µM (doses to about 56.7 µM), hits mostly cytotoxic; 0.49% of 400,000 active; AID 651635; note: nearly all actives have a fitted effect of over 40% in size
# HepG2 tox: HepG2 cytotoxicity, counter-screen for TGF-b inhibitors; Potency, µM (doses to about 46.1 µM), without a hit: top-dose activity change, negative = cytotoxicity, actives largely listed as cytotoxic; HepG2 CAGA-GFP viability, ATP luminescence, 18 h; 0.76% of 410,000 active
#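 CellTiter-Glo luminescence gave cytotoxicity after 18 hours at 37 degrees C. The cells were HepG2 CAGA-GFP in 1% FBS DMEM, stimulated with 500 pg/mL TGF-beta after compound addition. %Activity was normalised to no-cell wells (complete cell-killing) and DMSO (no toxicity), and curves were fitted and classified.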
# TDP1 cell noCPT: qHTS for Inhibitors of human tyrosyl-DNA phosphodiesterase 1 (TDP1): qHTS in cells in absence of CPT | DT40 Tdp1-/- hTDP1 cells, no CPT, ATP luminescence, 48 h | AID 686978, 2013 | Potency, µM (series often up to 46.2 µM), inactives show at the top dose activity change, negative = growth inhibition, most hits filed as inhibitors | 15% of 420,000 active; note: % is set by controls: 0 for no effect and ±100 for the full control effect; nearly all actives have a fitted effect of over 55% in size
#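 Readout: luminescence from CellTiter-Glo after 30 min in the dark at RT. Cells: DT40 Tdp1-/- with stable hTDP1, 400/well. Exposure: compounds alone, ≥48 hr, 37 °C.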
# TDP1 cell CPT: DT40-hTDP1 cell growth loss with CPT | chicken DT40 Tdp1-/-;hTDP1 cells + 20 nM CPT, ATP luminescence, 48 h | Potency, µM (titrated, usually from 46.2 µM), inactives show at the highest dose activity change, negative = growth inhibition, usual class: inhibitors | 12% of 420,000 active | AID 686979; note: % is set by controls: 0 for no effect and ±100 for the full control effect; nearly all actives have a fitted effect of over 55% in size
#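 Chicken DT40 Tdp1-/- cells stably complemented with human TDP1 were seeded at 400 cells/well in medium containing 20 nM camptothecin, exposed to pin-transferred compounds, and grown at 37 °C for at least 48 hr. Viability was read as ATP luminescence.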
# The depositor's hits bear a star; i = inactive; ? = inconclusive; . = not tested or not shown; ! = a repeat was not active; [ ] = dose if it differs, or a comment. This is a sample that favours compounds with a hit; in the whole collection about 17% have one here. Calls come from the whole dose curve; as a rule, active = well fitted curve in the direction sought with a large enough effect; inconclusive = small, poorly fitted or top-dose-only effect, or another doubt; inactive = no such curve, though single readings can be large; an effect the other way counts as inactive or inconclusive. Potency is the fitted concentration of half-maximal effect.
SMILES,TGFb SMAD3 inh,ATXN2 expr inh,S2 tox,HepG2 tox,TDP1 cell noCPT,TDP1 cell CPT
CC1(C(=O)Nc2ccccc2Cc2ccccc2)CCN1CCc1ccccc1 (stereo not given),?,-28.5%,i,-30.1%,?,?
O=C(NCc1ccccn1)C1Nc2ccc(OC(F)(F)F)cc2C2C=CCC12 (stereo not given),?,-10.4%,?,-65.6%,?,?
CCOC(=O)C1CCN(c2nc3c(S(=O)(=O)c4ccccc4)nnn3c3ccc(Cl)cc23)CC1,26.5%,3.1%,i,-0.4%,14.6µM*,23.1µM*
FC(F)(F)c1ccccc1Cc1c(-c2ccco2)nc2ccc(Br)cn12,?,?,?,-95.1%,?,?
CCOC(=O)C(=CNc1ccc(OC)cc1[N+](=O)[O-])C(=O)OCC,-23.2%,.,i,-25.0%,11.6µM*,16.4µM*
COc1ccc(C(=O)OCC(=O)c2ccc(C3CCCCC3)cc2)cc1,-9.2%,-7.1%,i,-28.8%,20µM*,?
Cc1ccc(C(=O)NC(C)c2ccc(F)cc2)cc1 (stereo not given),-15.7%,8.4%,?,-1.8%,-15.1%,-1.2%
CN(Cc1ccccc1)c1ccc(C(CC(N)=O)NC(=O)Cc2ccc(Br)cc2)cc1[N+](=O)[O-] (stereo not given),?,?,.,-69.2%,?,?
CCOC(=O)c1c(NC(=O)c2ccc(-n3cnnn3)cc2)sc2c1CCCC2,3.6%,?,?,-0.6%,16.4µM*,11.6µM*
O=C(CC1CC1)Nc1ccc2c(c1)[C@H]1C[C@H](CC(=O)N3CCc4ccccc4C3)O[C@@H](CO)[C@H]1O2,-0.2%,6.6%,i,44.6%,6.4%,-19.7%
Cc1ccc(OCC(=O)Nc2cccc(S(=O)(=O)N3CCCC3)c2)cc1C,2.8%,.,?,1.1%,?,-27.7%
Cc1nc2c(-c3ccccc3)c(C)nn2c(C)c1CCC(=O)NC(C)CCc1ccco1 (stereo not given),-17.7%,?,i,-15.4%,9.2µM*,11.6µM*
Cc1ccc(C(c2nnnn2CCc2ccccc2)N2CCSCC2)cc1 (stereo not given),6.1%,1.9%,i,1.5%,?,16.4µM*
CCC(C(=O)Nc1c(C)cccc1C)n1c(-c2cnc(C)cn2)nc2ccccc21 (stereo not given),.,.,.,.,-27.3%,-10.4%
COc1cccc(C2c3c(-c4ccccc4O)n[nH]c3C(=O)N2Cc2cccnc2)c1 (stereo not given),7.6%,1.1%,i,-5.7%,?,?
CC1CCCN(CCOCCOc2ccc(Br)cc2Cl)C1 (stereo not given),-24.2%,-17.7%,i,-19.0%,18.4µM*,18.4µM*
CSCCC(NC(=O)COc1ccccc1)C(=O)NCCOc1ccccc1 (stereo not given),-12.6%,.,.,1.0%,?,-9.7%
COc1ccc2cnn(-c3ccc(C)cc3)c(=O)c2c1OC,0.0%,22.1%,i,-18.3%,20.6µM*,14.6µM*
CCOC(=O)c1cnc2c(ccc3ccccc32)c1Nc1ccc(Cl)cc1,-2.0%,5.8%,i,-54.0%,-23.7%,-15.9%
Cc1cnn(C(=S)NCc2ccc(Cl)cc2)c1,-19.9%,0.0%,i,-21.3%,23.1µM*,?
CC1(C)[C@@H](O)CC[C@]2(C)[C@H]3C(=O)C=C4[C@@H]5C[C@@](C)(C(=O)O)CC[C@]5(C)CC[C@@]4(C)[C@]3(C)CC[C@@H]12,-8.2%,9.1%,i,-15.3%,2.37µM*!,7.5µM*!
Cc1ccc(CSc2nc3cccnc3n2Cc2ccc(C(=O)NCCc3cccs3)cc2)cc1,?,.,.,-65.9%,18.4µM*,18.4µM*
CC(=O)Cc1nsc(NC(=O)c2cccc(F)c2)n1,4.5%,.,?,14.1%,?,-25.3%
NCCNc1cc(N2CCCC2)ccc1[N+](=O)[O-],-17.3%,-32.7%,?,-6.0%,?,23.1µM*
COc1cc(=O)n2c(c1C(=O)NCc1ccco1)CCN(Cc1cccc(Cl)c1)CC2,.,.,i,.,-25.6%,14.0%[9.04 µM]
SMILES,TGFb SMAD3 inh,ATXN2 expr inh,S2 tox,HepG2 tox,TDP1 cell noCPT,TDP1 cell CPT
COc1cccc(/C=N/NC(=O)C(=O)NCc2ccco2)c1OC,-12.8%,2.9%,i,-10.1%,-8.7%,-0.4%
CSc1nc(C)c(CCO)c(=O)[nH]1,-12.3%,-9.4%,i,0.6%,1.6%,20.4%
COc1ccccc1CNC(=O)c1cc(S(=O)(=O)N2CCCCCC2)cn1C,0.0%,-6.7%,i,-21.9%,-17.0%,-9.7%
c1ccc(-c2cc3c(N4CCCC4)ncnc3s2)cc1,-16.5%,29.4%,i,-15.1%,20.6µM*,?
COCCN1C[C@@H](CO)O[C@@H](n2cnc3c(NCc4ccncc4)ncnc32)C1,-22.7%,-0.4%,i,-38.8%,-11.7%,?
COc1ccccc1N1C(=O)c2cccc3c(Cl)ccc(c23)C1=O,?,-47.0%,.,-19.5%,13µM*,?
COc1ccccc1NCCC(=O)OCC(=O)Nc1ccccc1Cl,-16.4%,-8.4%,i,-0.4%,-1.9%,-12.2%
CCn1c(-c2ccc[nH]c2=O)nc2ccccc21,0.1%,.,i,-0.6%,8.9%,0.0%
CC(=O)N1c2ccc(S(=O)(=O)N3CCCC(C(=O)N4CCCC(C)C4)C3)cc2CC1C (stereo not given),-9.1%,-16.1%,i,-8.2%,?,23.1µM*
CCN(CC)S(=O)(=O)c1ccc(N2CCN(S(=O)(=O)c3ccccc3)CC2)nc1,-10.0%,-20.7%,i,-18.3%,?,-14.1%
Cc1cccc(CS(=O)(=O)CC2Nc3ccc(C(=O)NCc4ccccc4Cl)cc3NC2=O)c1 (stereo not given),?,.,.,-32.6%,?,8.2µM*
CCOC(=O)c1c(NC(=O)C2=C(C)NC(=S)NC2c2ccc(C)cc2)sc(C)c1C (stereo not given),6.3%,-6.3%,.,25.5%,13µM*,?
CS(=O)(=O)N(CC(=O)Nc1ccc(Br)cc1)c1ccccc1Br,-12.5%,-35.5%,i,-35.6%,.,.
COc1ccc([C@H]2CC(=O)C=C(c3ccc4ncccc4c3)C2)cc1OC,0.6%,-20.4%,?,-0.8%,20.6µM*,?
CC(=O)OC1CC[C@@]2(C)C(CC[C@@]3(C)C2CC=C2C4CC(C)(C)CC[C@]4(C)CC[C@@]23C)C1(C)C (stereo not given in full),.,.,.,.,-8.2%,8.6%
CCn1c2ccccc2c2nn(C)c(=N)nc21,-4.9%,-10.8%,i,-17.6%,18.4µM*,14.6µM*
Cc1ccc2nc(NC(=O)c3ccccn3)sc2c1,0.2%,?,?,-51.4%,6.51µM*,4.61µM*
